Cycloheximide cs: affects cycloheximide protein synthesis inhibition readout, counter-screen. AID 2314. cell reporter, cycloheximide protein synthesis inhibition counterscreen. max response, %. actives 12% (n = 300,000); in the data active means max response mostly above about 13%, no sharp cut-off; inactive means mostly below about 14%; further: read at 38.3 µM for the half of the compounds with a filed dose; 0% is about no effect
Shiga inhibitor: inhibitors of Shiga toxin in Vero cells; actives 9.2% (n = 290,000); AID 2315; Vero cells, Shiga toxin protein synthesis inhibition reporter; inhibition, % at 38.7 µM; in the data active means inhibition mostly above about 28%, no sharp cut-off; inactive means mostly below about 43%; further: 0% is about no effect
NS1 function inh: influenza NS1 inhibition. AID 2326. Potency, µM (top dose mostly 46.1 µM), inactives show top-dose activity, positive = more growth. actives 0.4% (n = 270,000); further: potency means the concentration at half of the fitted maximal effect; actives are rising curves; nearly all actives have a fitted effect of over 50% in size
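Read-out: OD600 growth recovery of NS1-expressing budding yeast. Cells grown overnight at 30C in -URA glucose medium, washed, resuspended and diluted 1:100 in 2% galactose assay medium, pH 6.0. Same strain lacking NS1 served as positive control.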
Pf growth 48h: inhibits P. falciparum growth in the first generation, 48 h. P. falciparum luciferase growth in erythrocytes, 48 h. Potency, µM (top dose mostly 28.7 µM), for the others: top-dose activity change, negative = inhibition, actives largely listed as inhibitors. actives 5.9% (n = 310,000); active means well fitted inhibition curve with a large enough effect; inconclusive means small, poorly fitted or top-dose-only effect, or another doubt; inactive means no such curve, though single readings can be large or run the other way; further: potency means the concentration at half of the fitted maximal effect; on the % scale 0 is the no-effect control and ±100 the full control effect
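Read-out is firefly luciferase luminescence from an integrated reporter in P. falciparum, so falling signal marks reduced parasite growth. Infected erythrocytes were at 2% hematocrit and 0.1% parasitemia (final) in Albumax-supplemented RPMI 1640.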
SARS PLP yeast: inhibitors of SARS-CoV papain-like protease in yeast | S. cerevisiae expressing SARS-CoV PLpro, growth rescue | Potency, µM (titrated, usually from 32.9 µM), for inactives: at the top dose activity, positive = growth rescue, most hits filed as activators | actives 0.19% (n = 330,000) | AID 485353; further: potency means the concentration at half of the fitted maximal effect; 0% is about no effect; nearly all actives have a fitted effect of over 55% in size
Pf growth 96h: inhibits malaria parasite growth, 96 h; Potency, µM (highest dose often 28.7 µM), without a hit: at the highest dose activity change, negative = inhibition, most hits filed as inhibitors; P. falciparum luciferase reporter growth, 96 h; actives 6.9% (n = 320,000); active means well fitted inhibition curve with a large enough effect; inconclusive means small, poorly fitted or top-dose-only effect, or another doubt; inactive means no such curve, though single readings can be large or run the other way; further: potency means the concentration at half of the fitted maximal effect; on the % scale 0 is the no-effect control and ±100 the full control effect
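P. falciparum expressing integrated firefly luciferase, in erythrocytes at 2% hematocrit, 0.05% parasitemia, incubated with compounds 96 h at 37 C, 5% CO2. Growth inhibition read as loss of luminescence; two-generation exposure targets delayed-death apicoplast inhibitors.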
* marks the source's active call; other numbers are inactive results; ? = inconclusive; . = no result given; [ ] = dose if it differs, or a comment. Rows were chosen to be rich in hits. Some 21% of all compounds tested hit in one or more screens of this group. Unless noted, the call rests on the fitted dose curve.

SMILES	Cycloheximide cs	Shiga inhibitor	NS1 function inh	Pf growth 48h	SARS PLP yeast	Pf growth 96h
C[N+]1(C)CCC[C@@H](OC(=O)C(O)(c2ccccc2)c2ccccc2)C1	.	.	.	1.0%[12.8 µM]	.	1.1%[12.8 µM]
Cc1c(C(=O)Nc2cccc(S(=O)(=O)N3CCOCC3)c2)oc2ccc(Br)cc12	.	.	.	.	0.8%	.
C=CCN1C(=O)CS/C1=N\N=C\c1cccc([N+](=O)[O-])c1	10.2	31.6	.	34.9%	-1.0%	?
CCOC(=O)N1CCC(n2c(SCC(=O)c3ccccc3)nc3ccsc3c2=O)CC1	-4.2	-12.2	-4.7%	?	1.9%	?
O=C(Cc1ccccc1F)Nc1nc(-c2ccc(F)c(F)c2)cs1	19.4*	61.6*	-30.1%	14.7%	-26.3%	-3.5%
CN(C)c1ccc(CNCCC(Cc2ccccc2)c2ccco2)cc1 (stereo not drawn)	-7.9	1.2	-30.3%	?	-4.8%	9.28µM*
Cc1cc(Br)ccc1SCC(=O)OCC(=O)Nc1ccccc1C#N	-3.2	-3.6	-7.4%	13.8%	-9.4%	26.0%
O=C(Cc1cccs1)Nc1cc(S(=O)(=O)N2CCCCC2)ccc1Cl	.	.	.	?	0.8%	?
COc1cccc(CNCc2ccc(C(=O)O)cc2)c1OC	4.9	-8.1	-3.1%	13.2%	-0.2%	20.5%
COc1ccc(/C=C2\SC(c3ccc(C)cc3)=NC2=O)cc1OC	9.0	2.5	25.3%	?	2.5%	?
Cc1ccc(OCCn2c(=O)oc3ccc(C)cc32)cc1	19.7*	24.4	-2.7%	0.0%	-1.5%	8.6%
Cc1cccc(CC(=O)Nc2ccc(C(=O)N3CCOCC3)cc2)c1	5.5	38.6	5.0%	7.9%	0.7%	2.33µM*
N#Cc1nc(COc2ccc(Br)cc2)oc1N1CCCCCC1	9.2	-3.5	-90.9%	.	-12.1%	?
COc1cc(C(=O)Nc2nc(-c3cccs3)cs2)cc(OC)c1OC	7.5	-9.2	-53.7%	11.7µM*	-5.6%	14.4%[5.75 µM]
Cc1ccc(N2N=C(c3ccc(F)cc3)CC2c2ccco2)cc1 (stereo not drawn)	30.4*	46.2*	-5.2%	-14.9%	-2.2%	21.2%
COc1cc(C)ccc1OCCOc1ccccc1Cl	31.3*	60.8*	-73.1%	50.9%	-19.0%	169.2%
COc1ccc(S(=O)(=O)N(C)CC(=O)NCc2ccc3c(c2)OCO3)cc1	-2.4	14.7	4.4%	16.7%	2.1%	9.2%
O=C(Nc1cccc(C(=O)N2CCOCC2)c1)c1ccccc1	-2.3	-8.3	-4.0%	54.7%	2.0%	5.22µM*
COc1ccc(-c2nn3c(=O)c(C)nnc3s2)cc1	28.4	54.3*	-0.1%	?	-0.7%	?
c1ccc(-n2cnnn2)cc1	.	.	.	-8.5%	.	-15.8%
Cc1cccc(OCCCC(=O)N2CCCCCC2)c1C	-1.9	-3.7	-18.6%	13.8%	-1.8%	?
CC(C)c1ccccc1NC(=O)Nc1ccc2c(c1)OCO2	1.8	24.9	-5.9%	20.3%	-5.9%	?
COC(=O)Cn1c(=O)c2c(nc3n2CCCN3CCc2ccccc2)n(C)c1=O	-2.7	-3.6	1.4%	-13.8%	2.7%	?
COc1ccccc1Cn1nnc2c(=O)[nH]c(C3CCN(C(=O)c4ccc(C)cc4)CC3)nc21	20.2	-4.3	-3.1%	?	-1.6%	38.2%
CCSc1ccc2c(c1)N(CCCN1CCN(C)CC1)c1ccccc1S2	.	.	.	9.28µM*	.	?
SMILES	Cycloheximide cs	Shiga inhibitor	NS1 function inh	Pf growth 48h	SARS PLP yeast	Pf growth 96h
COc1ccccc1C(CCNCc1ccc(N(C)C)cc1)c1ccc(OC(C)C)cc1 (stereo not drawn)	-10.3	-14.2	3.3%	8.28µM*	-1.7%	13.1µM*
NS(=O)(=O)c1ccc(CCNCc2ccccc2OCc2ccc(F)cc2)cc1	-3.6	-9.7	-0.2%	-0.2%[0.00184 µM]	-2.7%	?
COc1ccc(Nc2ccccc2N)cc1	27.7	43.6*	.	?	-21.1%	?
Cc1ccc(S(=O)(=O)N2CCOC2CNC(=O)C(=O)NCc2ccc(Cl)cc2)cc1 (stereo not drawn)	-1.6	-10.9	5.5%	5.4%	2.7%	4.3%
COc1ccc(S(=O)(=O)c2cnc3ccccc3n2)cc1	2.5	16.4	.	?	1.1%	13.1µM*
COc1ccc(C(=O)c2nc3c(n2O)CCCCC3)cc1	48.1*	24.7	1.9%	.	1.0%	-29.2%
O=C(COc1cc(Cl)c(Cl)cc1Cl)NC(=O)Nc1ccc2c(c1)OCCO2	76.0*	145.2*	10.5%	90.2%	14.6%	134.5%
O=C(NCCSCc1ccco1)Nc1ccc(Cl)cc1	28.7*	100.8*	-32.3%	67.0%	.	.
Cn1c(=O)c2c(nc(CN3CCc4ccccc4C3)n2Cc2ccc(Cl)cc2)n(C)c1=O	3.3	2.0	6.3%	10.1%	-7.3%	-19.2%
CCc1ccccc1NC(=O)c1noc(C(C)C)c1[N+](=O)[O-]	5.2	20.8	.	9.5%	-4.5%	-12.0%
Brc1ccc(C[n+]2ccccc2)cc1	.	.	.	2.94µM*	-2.6%	7.38µM*
O=C(NC1CC1)c1ccc(CSCc2ccccc2Cl)o1	26.3*	18.1	-20.6%	1.85µM*	-3.9%	23.7%
COc1ccccc1-c1nnc(SCC(=O)c2ccc(C3CCCCC3)cc2)n1Cc1ccco1	8.0	-11.7	26.6%	?	-8.9%	.
Cc1ccc(SCC(=O)OC(C)C(=O)NCc2ccccc2)cc1C (stereo not drawn)	.	.	.	0.4%	-0.8%	10.8%
CCN(Cc1ccccc1)C(=O)c1ccc(N(C)S(=O)(=O)c2ccc(C)cc2)cc1	.	.	.	14.7µM*	-1.4%	?
CC(C)=CCCC1(C)C=Cc2c(c(C)cc3c2[nH]c2cc(O)ccc23)O1 (stereo not drawn)	-1.9	33.7	5.4%	10.4µM*	-3.9%	-16.3%
COc1cccc(NC(=S)NC(=O)/C=C/c2ccco2)c1	31.0*	57.9*	-6.3%	65.1%	1.7%	-7.9%
CCn1c(COc2ccccc2C)nnc1SCC(=O)N1CCCCC1	-0.6	-19.3	3.8%	?	2.0%	7.38µM*
CCOC(=O)c1sc(NC(=O)C(CC)OC(=O)c2ccco2)nc1C (stereo not drawn)	15.8*	13.0	1.9%	-2.1%	-0.4%	35.8%

Source: PubChem
